Results published in the supplement of paper PMC12636033.
± gives the standard deviation of the averaged measurements. Over roughly 33,000 sequences, “E-score (rank enrichment, -0.5 to 0.5)” has its median near -0.0028; the highest 2% begin near 0.23. The entries come from a sample that favours the highest values as a whole.

test system: 2Sb-muMax20 (muMax20 with two 1,3-bis(methyl)benzene Cys staples, A13C/A17C and Q88C/A92C, C-terminal Lys); experiment: PBM 8-mer E-score (E-score (rank enrichment, -0.5 to 0.5)); higher = stronger preferential binding
Method: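 Protein binding microarray (universal PBM chip covering all 10-mers in fixed probe flanks) with chemically synthesized human Max(13-93) bHLH-LZ analogs (not full-length Max) bearing noncanonical residues (hArg, Tha, Aib, Nle at 65) and aromatic Cys staples. Read-out per 8-mer (and its reverse complement): E-score (rank-based enrichment, -0.5 to 0.5) and Z-score of median probe intensity.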

Sequence | PBM 8-mer E-score
AAATACCT | 0.11169 ± 4.2e-05
ACTACACA | 0.266 ± 0.055
ACTGTATA | 0.236 ± 0.042
CGAGGCCC | -0.00116 ± 0.04
ACGTGAGG | 0.0924 ± 0.012
CGTAGGAC | -0.224 ± 0.05
ATTATTTG | 0.197 ± 0.0069
AACGACAT | 0.126 ± 0.076
ATATTTAA | 0.256 ± 0.024
ACGTACGC | 0.0419 ± 0.012
CGCTGACA | -0.122 ± 0.0063
GCCTCCCA | -0.128 ± 0.085
CCAGACGC | -0.135 ± 0.041
ACTCAGAA | 0.0145 ± 0.00035
ATAACATC | 0.211 ± 0.049
CACGTGGG | 0.438 ± 0.0088
CACCTGCG | -0.168 ± 0.017
CCACCTTC | 0.0963 ± 0.024
ATAAATTA | 0.307 ± 0.014
TGGGATAA | 0.0797 ± 0.017
ATTGGGTA | 0.161 ± 0.015
AGAGACCA | 0.0299 ± 0.014
AAAGCCAG | -0.092 ± 0.033
GCATTATA | 0.14 ± 0.041
GTCAATAA | 0.075 ± 0.025

Sequence | PBM 8-mer E-score
CACATGAA | 0.125 ± 0.0092
CGGATAAA | 0.0371 ± 0.069
ACGAACTG | -0.134 ± 0.02
TTAATCAA | 0.0337 ± 0.0076
AACGTGGA | 0.0893 ± 0.031
CTCCTTAA | -0.0933 ± 0.1
GCGAAGCC | -0.143 ± 0.0091
GGGGTTGA | 0.138 ± 0.03
ACGTGTAT | 0.35 ± 0.016
AAAATCAG | -0.00194 ± 0.044
ACCACGAC | -0.0523 ± 0.04
CACGCGGA | 0.28 ± 0.036
ACGTTTAG | 0.0678 ± 0.079
ACCCACCT | 0.13 ± 0.029
TATACAAA | 0.176 ± 0.037
AAGTTTAT | 0.263 ± 0.011
ACCCCAGC | 0.162 ± 0.054
CCTTTTGC | -0.0513 ± 0.057
CCCGTGTC | -0.222 ± 0.044
ATATTATG | 0.277 ± 0.026
CGAATGTA | 0.241 ± 0.011
CTATGCGC | -0.0257 ± 0.0089
AATAAGTA | 0.285 ± 0.0052
TAGACCCA | 0.243 ± 0.021
CGCCACGC | -0.118 ± 0.0025

Sequence | PBM 8-mer E-score
ATTAATAC | 0.241 ± 0.012
ACTGAAAA | 0.0674 ± 0.026
ACTATAGC | -0.0113 ± 0.072
CGACGTGC | -0.0806 ± 0.038
CGCCCCGC | 0.072 ± 0.059
TCCGAGCA | -0.1624 ± 0.00048
AAGGTAAG | -0.0254 ± 0.00071
GCACAACC | -0.2359 ± 0.0019
CCTACACG | -0.0783 ± 0.048
CTTGTGTA | 0.116 ± 0.033
AATAGCTA | 0.244 ± 0.0096
CATATGGG | 0.252 ± 0.056
GACATGTA | 0.147 ± 0.021
GGTCTCTA | -0.0733 ± 0.014
ATCCCGAG | -0.0644 ± 0.021
CCGAGCCA | -0.115 ± 0.0049
AAACGAAT | 0.0979 ± 0.067
AATCCCCC | -0.219 ± 0.0031
CCACGTGC | 0.376 ± 0.054
CAGGATAG | 0.0195 ± 0.012
CAACACAA | 0.0293 ± 0.052
CAGCCCAA | 0.0925 ± 0.0081
TCGGACGA | -0.0961 ± 0.011
CACGTGAA | 0.369 ± 0.02
AACAAGCT | 0.0609 ± 0.024

Sequence | PBM 8-mer E-score
AGCGATCG | 0.235 ± 0.0084
CGAGAGCA | -0.0422 ± 0.048
CAATTATA | 0.115 ± 0.045
ACAAAATC | 0.0704 ± 0.00074
GATGTATA | 0.0803 ± 0.029
ATAAAAAT | 0.136 ± 0.028
CACGTGAG | 0.186 ± 0.016
CTTCTTGC | -0.076 ± 0.029
TACATACA | 0.235 ± 0.031
CAAGGCAC | 0.0684 ± 0.076
AAAGGTTA | 0.0976 ± 0.032
AGACCTAG | -0.205 ± 0.0049
TAGTGGGA | 0.038 ± 0.0028
CCCCCACA | -0.26 ± 0.052
CATGGGTA | 0.053 ± 0.028
GATAATTA | 0.0844 ± 0.0069
GTTAGTTA | 0.108 ± 0.058
GACATATA | 0.0756 ± 0.061
ACCCCATA | 0.147 ± 0.013
GCCCTGTA | 0.032 ± 0.063
CATAACCA | 0.16 ± 0.018
CCCTACGC | 0.0539 ± 0.023
ACGTATGA | 0.127 ± 0.02
AGGTAGCA | 0.107 ± 0.065
ACACGTAC | 0.0764 ± 0.051

Sequence | PBM 8-mer E-score
AAGAGGGC | 0.0019 ± 0.0019
AGGTGGAA | -0.00713 ± 0.04
AAACTAGA | 0.08188 ± 0.00023
AGCGACCG | -0.22 ± 0.0069
CCCCAACA | 0.256 ± 0.061
GCAGGAAA | 0.00101 ± 0.013
ACCCCACT | 0.293 ± 0.044
GTAGACAC | 0.0487 ± 0.053
AGTCGCAT | 0.00112 ± 0.0029
CCAGGGGG | -0.31 ± 0.076
TGCCCAAA | -0.17 ± 0.028
CCAACGAC | -0.133 ± 0.023
CTTCTCTC | -0.021 ± 0.036
CGCTGTAA | -0.00707 ± 0.013
CCGCCCCG | 0.287 ± 0.1
ACGGTGAG | -0.0622 ± 0.023
AAAAGCTA | 0.236 ± 0.025
GGGCCGGA | -0.178 ± 0.071
GCGTACCA | -0.0976 ± 0.0064
CCTAGAGC | -0.0448 ± 0.0096
ACCGTCCG | -0.254 ± 0.034
AAGATACT | 0.151 ± 0.031
CCCCGCCG | 0.161 ± 0.13
CATAGCTA | 0.17 ± 0.065
AACATGTC | 0.11 ± 0.051

Sequence | PBM 8-mer E-score
ATCAATTG | 0.257 ± 0.0066
TAGCCCCA | 0.35 ± 0.014
ATTAGTCA | 0.172 ± 0.041
GAATATTA | 0.238 ± 0.066
CATGATTA | 0.236 ± 0.035
ATCAGAAT | -0.0334 ± 0.0022
GATTTCCC | 0.0913 ± 0.071
CTGTTTCC | -0.0107 ± 0.033
AAAGGAGA | 0.102 ± 0.13
AACATGTG | 0.344 ± 0.044
CCATGTTA | 0.111 ± 0.079
AAACCGTT | -0.108 ± 0.016
AGCCTCAG | -0.0843 ± 0.053
CATAGGAA | 0.0608 ± 0.002
ATAAAGTA | 0.166 ± 0.053
ATTGGGAA | 0.192 ± 0.0077
AATAATGT | 0.283 ± 0.0037
GTGCCCGA | -0.169 ± 0.03
CCACCCCC | -0.0738 ± 0.041
CATATTAG | 0.132 ± 0.032
ACTCTGTC | -0.111 ± 0.023
ATACGTAT | 0.407 ± 0.031
AAGTATAA | 0.196 ± 0.052
AGCGTCGG | -0.117 ± 0.08
ATTGTCTC | -0.0946 ± 0.028

Sequence | PBM 8-mer E-score
TGTTAACA | 0.301 ± 0.013
TCCACAGA | -0.0264 ± 0.053
CTATTAGC | 0.0397 ± 0.078
GCCCGCCC | 0.108 ± 0.057
ACGGGGTG | 0.118 ± 0.023
ATTCTGCG | -0.00613 ± 0.071
GAGTATTA | 0.12 ± 0.024
ACCTAGTG | 0.109 ± 0.023
CCCTCCGC | -0.0855 ± 0.048
GTCTTCAC | -0.127 ± 0.079
GAGATGCA | 0.113 ± 0.076
ATACAAAC | 0.182 ± 0.056
GAAACATC | 0.0426 ± 0.019
AATAATCA | 0.0347 ± 0.023
ACGTGTTA | 0.269 ± 0.0048
TACTATAA | 0.239 ± 0.017
GGCCCGCC | -0.185 ± 0.11
CGACGGAA | -0.109 ± 0.041
GTCTAGTA | 0.247 ± 0.051
ACCCATCA | 0.114 ± 0.044
AAACATAA | 0.28 ± 0.013
CTCCAATA | 0.0951 ± 0.05
AAAACCAC | 0.121 ± 0.013
